About 2,400 (0.69%) of roughly 350,000 compounds were called active. The sample holds actives, similar compounds and a random draw of the others, so the mix is not that of the screen. A number with no mark means an inactive call. Rule as the data show it: active = inhibition above about 41%; inconclusive = no clear call, values can overlap the other calls; inactive = below that.
Assay: EBV LMP1-driven NF-kappaB luciferase reporter inhibitors, primary screen, cell-based, luminescence, single point (AID 504558);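 also: 0% = neutral control wells and 100% = reference inhibitor control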
Conditions: LMP1-induced NF-kappaB luciferase reporter cells, at 12.5 µM, active compounds read high

| Compound | inhibition |
| --- | --- |
| COC(=O)[C@@]1(C)[C@H]2C(=O)N(Cc3ccccc3)C(=O)[C@H]2[C@H]2CN=C(SCC3CC3)N21 | -0.447% |
| O[C@H]1CN(Cc2cccs2)[C@@H](c2ccc(Cl)cc2)C[C@@H]1n1cc(C2CC2)nn1 | -3.9% |
| COc1ccc(NC(=O)N2CCCC2C(=O)NCc2ccccc2Cl)cc1 (stereo not given) | 86.6% (active) |
| CNC(=S)Nc1ccc([N+](=O)[O-])cc1 | -10.6% |
| CC(=NNC(=S)N1CCCCCC1)c1ccccn1 | 91.7% (active) |
| COc1ccc(C(C)=O)cc1CSc1nc2nc(C)cc(C)n2n1 | 6.79% |
| COc1ccc(-c2csc(Nc3cccc(C)n3)n2)cc1OC | 56.6% (active) |
| NC(=O)C1(Nc2ccc(-c3ccccc3)cc2)CCCC1 | 0.238% |
| Cc1ccc([C@H]2C[C@H](O)[C@@H](n3cc(COC(=O)c4ccccc4)nn3)CN2CC2CCCCC2)cc1 | 4.84% |
| Clc1cccc(-c2nc(NCC3CCCO3)c3ccccc3n2)c1 (stereo not given) | -0.333% |
| Cc1ccc(C(=O)NC(=S)Nc2ccc(N3CCOCC3)cc2)cc1 | 1.51% |
| CCOC(=O)c1cnc(-n2nc(C)cc2C)nc1NNc1cc(C)nc(-c2ccccc2)n1 | 73.6% (active) |
| O=C(c1ccccc1)N1CCN(C(=O)c2cc3nc(-c4ccccc4)cc(C(F)(F)F)n3n2)CC1 | 6.54% |
| CC[C@]1(C(=O)OC)[C@H]2C(=O)N(Cc3ccccc3)C(=O)[C@H]2[C@H]2CN=C(SCc3ccc(C#N)cc3)N21 | 61.8% (active) |
| COc1ccc(NC(=O)CN(C)C(=O)c2cc(C)oc2C)cc1 | -4.83% |
| C[C@@H]1CN([C@H](C)CO)C(=O)CCCn2cc(nn2)CO[C@H]1CN(C)S(C)(=O)=O | 1.59% |
| Cc1ccc2cc(/C=N/Nc3ccc(C(=O)O)cc3)c(Cl)nc2c1 | -63.4% |
| Cc1cc(C)n(-c2nnc(N3CCN(c4ccccc4)CC3)nn2)n1 | -13.2% |
| O=C(N/N=C/c1ccccn1)c1cccc(NC(=O)c2ccc(Cl)cc2)c1 | -0.655% |
| COCOCCn1cc(CN2CCS(=O)(=O)N(Cc3ccc(-c4cccc(N(C)C)c4)cc3)C(CC(C)C)C2=O)nn1 (stereo not given) | 5.25% |
| Cc1sc2nc(-c3ccccc3F)oc(=O)c2c1C | 1.32% |
| O=C(CCc1ccc(O)cc1)NN=Cc1cc(Br)ccc1O | 6.93% |

| Compound | inhibition |
| --- | --- |
| COc1ccc(CN2C(=O)C(CC(=O)NCCCCc3ccccc3)CC(C(=O)N3CCOCC3)=C2C)cc1 (stereo not given) | -8.73% |
| COC(=O)[C@H]1C[C@H](OC(=O)NCc2ccccc2)[C@@]2(O)CN(S(=O)(=O)c3ccc(C)cc3)CC2[C@H]1C(=O)OC (stereo not given in full) | -13.5% |
| CC(OC(=O)c1ccc(NC(=O)CC#N)cc1)C(=O)Nc1ccc(S(=O)(=O)N2CCCC2)cc1 (stereo not given) | -2.22% |
| CN1OC[C@@H]2CN(S(=O)(=O)c3cccc(C(F)(F)F)c3)[C@H](c3ccc(-c4cc5ccccc5o4)cc3)C[C@@H]21 | 23.8% |
| O=C(c1ccc(N2CCCC2=O)cc1)N1CCN(c2ccc(C(F)(F)F)cc2[N+](=O)[O-])CC1 | 5.85% |
| CCOc1ccc(NS(=O)(=O)c2ccc(C(=O)NCC3CCCO3)cc2)cc1 (stereo not given) | -2.59% |
| C[C@@H]1CN([C@H](C)CO)C(=O)CCCn2nncc2CO[C@@H]1CN(C)C(=O)OCc1ccccc1 | 3.33% |
| O=C(O)c1cc([N+](=O)[O-])c(Nc2cccc3ccccc23)c([N+](=O)[O-])c1 | 1% |
| CSc1nnc2ccc(-c3ccc(C)cc3)nn12 | 2.32% |
| COc1ccc(S(=O)(=O)N2CCN(C(=S)NCC3CCCO3)CC2)cc1OC (stereo not given) | 74.2% (active) |
| COc1ccc(CCNC(=O)CN(c2ccccc2)S(=O)(=O)c2ccccc2)cc1 | -10.2% |
| O=C(N/N=C/c1ccccn1)C12CC3CC(CC(C3)C1)C2 | -4.71% |
| O=C(NCCN1CCOCC1)C1CCN(S(=O)(=O)c2ccccc2)CC1 | 5.14% |
| COc1cc(SC)ccc1C(=O)Nc1nc(C)cs1 | 77% (active) |
| CCOC(=O)c1c(NC(=O)COC(=O)c2ccc(S(=O)(=O)C(F)F)cc2)sc(C(=O)N(C)C)c1C | 1.83% |
| COc1ccc(S(=O)(=O)N2CCC(C(=O)NCCC(=O)NCCc3cccc(F)c3)CC2)cc1 | 6.77% |
| COc1ccccc1OCCCC(=O)Nc1ccc2c(c1)OCCO2 | -0.694% |
| Oc1ccccc1N1CCN(C(=S)NCc2ccccc2)CC1 | 0.986% |
| COc1ccc(Cn2c(=O)oc3ccccc32)cc1 | -3.08% |
| COc1ccc(CS(=O)/C(Cl)=C(/Cl)C(=O)Nc2ccc(OC)nc2)cc1 (stereo not given) | 85% (active) |
| CCCCCCCCCCOC(=O)C[N+](C)(C)CC1CCCCC1O (stereo not given) | 51% (active) |
| COc1ccc(NC(=O)c2cc(=O)[nH]c3ccccc23)cc1S(=O)(=O)N1CCOCC1 | -9.47% |

| Compound | inhibition |
| --- | --- |
| COc1ccc(C(=O)Nc2cccc(/C=C(/CCC(=O)O)c3nc4ccccc4s3)c2)cc1 | -6.71% |
| C[C@H]1CN([C@@H](C)CO)C(=O)CCCn2cc(nn2)CO[C@@H]1CN(C)C(=O)Nc1ccccc1 | -0.0595% |
| CCOC(=O)C1CCN(C(=O)c2ccc3c(=O)n4nc(Nc5ccccc5CC)sc4nc3c2)CC1 | 0.7% |
| CCOc1cc(/C=C(/C#N)c2ccc(Cl)cc2)cc(Cl)c1OCC(=O)O | 43.8% (active) |
| Cc1nc(N)nc(SCc2ccc([N+](=O)[O-])cc2)c1N | 50.3% (active) |
| CSc1nnc(NC(=O)c2nc(S(=O)(=O)Cc3ccc(C)cc3)ncc2Cl)s1 | 24.2% |
| O=C(CNC(=O)C(c1ccccc1)c1ccccc1)N/N=C\c1ccc2c(c1)OCO2 | -3.07% |
| COc1ccc(NC(=O)/C(Cl)=C(/Cl)S(=O)Cc2ccc(C)cc2)cn1 (stereo not given) | 94.5% (active) |
| O=C(CSc1ncn[nH]1)Nc1nc2c(F)c(F)c(F)cc2s1 | -1.34% |
| CCc1cc(-c2nnn(CCC3COCCO3)c2CC)ccc1-c1cn(Cc2ccc3ccccc3c2)nn1 (stereo not given) | 0.755% |
| CCc1nnc(NC(=O)c2ccco2)s1 | -0.797% |
| C[C@H]1CN([C@@H](C)CO)C(=O)c2cc(Br)cnc2O[C@H]1CN(C)S(=O)(=O)c1cccs1 | -1.05% |
| N#CCCN(C(=S)Nc1ccc(Cl)c(Cl)c1)C1CCCCC1 | -1.92% |
| COc1cc2c(cc1OC)CN(CC(=O)Nc1ccc(F)cc1)CC2 | 9.89% |
| O=C(C[n+]1ccccc1)N/N=C/c1ccc(O)cc1 | 45.7% (active) |
| C[C@H]1CN([C@@H](C)CO)C(=O)CCCn2cc(nn2)CO[C@@H]1CN(C)S(=O)(=O)c1ccccc1C#N | 6.79% |
| O=C(O)CCCCCNc1ncnc2ccc(Br)cc12 | 3.15% |
| O=C(CSc1nc2cc3c(cc2c(=O)n1CCC1=CCCCC1)OCO3)NCc1ccco1 | 44.3% (active) |
| C[C@H](CO)N1C[C@H](C)[C@@H](CN(C)C(=O)C2CCCCC2)OCc2cnnn2CCCC1=O | 0.386% |
| Cn1nccc1C(=O)NC1CCCc2c1cnn2-c1ccccc1F (stereo not given) | 28.4% |
| Cc1noc(C)c1S(=O)(=O)N(C)C[C@H]1OCCCC[C@@H](C)Oc2ccc(NC(=O)CCCN(C)C)cc2C(=O)N([C@H](C)CO)C[C@@H]1C | -4.38% |
| O=C(NC(Nc1nc2ccc([N+](=O)[O-])cc2s1)(C(F)(F)F)C(F)(F)F)c1ccccc1 | 56.9% (active) |

| Compound | inhibition |
| --- | --- |
| CCCCCCn1c(=O)n2n(c1=O)C[C@]1(OC(=O)NCc3ccc(OC)c(OC)c3)CN(S(=O)(=O)c3ccc(C)cc3)C[C@]1(O)C2 | -11.4% |
| COC(=O)c1ccc(NCc2cc(O)ccc2O)cc1 | -94.1% |
| COC(=O)C(C)NC(=O)COc1ccc2ccccc2c1 (stereo not given) | -5.65% |
| Cc1cccc(NC(=O)COc2ccc(Br)cc2C)n1 | -11.9% |
| NC(=O)CSc1nnc(-c2cccc(S(=O)(=O)N3CCOCC3)c2)o1 | 1.36% |
| CN(C)CCN(C(=O)C1CCCCC1)c1nc2cc3c(cc2s1)OCO3 | 0.636% |
| COc1cccc(OC)c1C(=O)N1CCN(Cc2ccccc2F)CC1 | 2.93% |
| C/C(=N/Nc1nc(-c2ccccc2)c(CC(=O)O)s1)c1ccccc1 | -38.4% |
| COc1ccc(C(=O)NCC2CCCO2)cc1S(=O)(=O)NCc1ccc(Cl)cc1 (stereo not given) | -0.644% |
| C[C@H]1CN([C@@H](C)CO)C(=O)CCCn2cc(nn2)CO[C@@H]1CN(C)S(=O)(=O)c1cccc(C#N)c1 | -4.24% |
| CSCCC(NC(=O)c1ccco1)C(=O)Nc1cc(C)ccn1 (stereo not given) | -34.2% |
| C[C@@H]1CN([C@H](C)CO)S(=O)(=O)c2ccc(C#CC3CCCCC3)cc2O[C@H]1CN(C)C(=O)Cc1ccncc1 | -11.3% |
| CCOc1ccc(N/C=C/C(=O)c2cc(OC)c(OC)c(OC)c2)cc1 | -9.23% |
| CC(=O)CC[C@@H](C)O[C@@H]1OC(C)[C@H](O)CC1O (stereo not given in full) | 85.2% (active) |
| Cc1ccc(NC(=O)Cn2sc3ccccc3c2=O)cc1 | 0.665% |
| CCCCCCN1C[C@H](O)[C@@H](n2cc(C3CC3)nn2)C[C@@H]1c1ccc(Cl)cc1 | -2.06% |
| C[C@@H]1CN([C@@H](C)CO)C(=O)CCCn2nncc2CO[C@@H]1CN(C)S(=O)(=O)c1ccc(-c2ccccc2)cc1 | -1.13% |
| CC(OC(=O)c1ccc(Cl)cc1O)C(=O)NCCC1=CCCCC1 (stereo not given) | -1.59% |
| COc1cc2ccc(C(C)=O)c(O)c2cc1OC | 3.32% |
